Bioassay records deposited in PubChem BioAssay by Broad Institute.
Pf Dd2 inh: P. falciparum Dd2 growth inhibitors, primary screen, SYBR Green fluorescence, single dose replicates | 72 h; hits give low values | activity change, % at 10 µM | 2.3% of 94,000 active | AID 1159554, 2015; in the data active = activity change below about -80%; inconclusive = no clear call, values can overlap the other calls
C diff growth: C. difficile growth inhibitors, primary screen, HTS; Clostridium difficile clinical isolate growth, OD600, 24 h; hits give low values; AID 1259249, 2017; growth activity, negative = inhibition, % at 16 µg/mL (by protocol); 0.25% of 86,000 active;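 active = mean growth activity at or below -80% and every replicate also at or below -80%; inconclusive = mean at or below -80% but some replicate above -80%; inactive = mean growth activity above -80%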;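 also: 0% = DMSO wells and -100% = levofloxacin 16 µg/mL wells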
Starred values were filed as active, the others as inactive; u = inconclusive; x = not tested or not shown; ! = a repeat was not active. Sampled rows, rich in hits. Any-hit rate of the full collection: about 2.3%.

SMILES	Pf Dd2 inh	C diff growth
Cc1ccccc1S(=O)(=O)N(C)C[C@H]1OCc2ccccc2-c2ccccc2C(=O)N([C@H](C)CO)C[C@@H]1C	-18.6	12.4
O=C(Nc1ccc(Cl)c(Cl)c1)N[C@@H]1CC[C@@H](CCn2cc(C3CCCCC3)nn2)O[C@@H]1CO	-87.5*	x
COc1ccc(-c2ccc([C@@H]3[C@H]4CN(C(=O)C5CCCC5)CC(=O)N4[C@H]3CO)cc2)cc1	-66.4	-4.0
C[C@H](CO)N1C[C@H](C)[C@H](CN(C)Cc2ccc(C(F)(F)F)cc2)Oc2c(NC(=O)c3nc4ccccc4s3)cccc2C1=O	-86.6*	x
COCC(=O)Nc1ccc2c(c1)C(=O)N(C)[C@H]1CC[C@@H](CC(=O)NCCc3ccncc3)O[C@H]1CO2	-2.5	-0.1
C[C@@H]1CCCCO[C@@H](CN(C)Cc2ccc(C(F)(F)F)cc2)[C@@H](C)CN([C@H](C)CO)C(=O)c2cc(NC(=O)CCC(F)(F)F)ccc2O1	-30.8	5.6
C[C@@H]1CN([C@H](C)CO)C(=O)c2cccc(NC(=O)c3nc4ccccc4s3)c2O[C@@H]1CN(C)Cc1ccc(C(=O)O)cc1	-33.2	-1.1
C[C@H]1CN([C@@H](C)CO)C(=O)c2cc(C3=CCCCC3)cnc2O[C@H]1CN(C)C(=O)c1ccccn1	-0.3	-2.4
COc1ccc(NC(=O)Nc2ccc3c(c2)CC(=O)N([C@@H](C)CO)C[C@@H](C)[C@@H](CN(C)CC2CC2)O3)cc1	-82.6*	-2.4
COc1ccc(NC(=O)N2[C@@H]3CNC[C@H]2C3c2ccc(-c3cccc(OC)c3)cc2)cc1 (stereo partly drawn)	4.2	48.9
COc1ccccc1S(=O)(=O)N[C@H]1CC[C@H](CCn2cc(C3CCCC3)nn2)O[C@H]1CO	-4.6	-1.9
COCC(=O)N1CC2(C1)CN(Cc1cccc(Cl)c1)[C@H](CO)c1[nH]c3cc(OC)ccc3c12	-56.9	-1.1
O=C(C[C@H]1C[C@@H]2c3cc(NC(=O)C4CCC4)ccc3O[C@@H]2[C@@H](CO)O1)NCCc1ccccc1	-2.5	-3.8
C[C@@H]1CN([C@@H](C)CO)S(=O)(=O)c2ccc(-c3ccc(C#N)cc3)cc2O[C@@H]1CN(C)CC1CC1	-77.0	-3.4
COc1ccc2c3c([nH]c2c1)[C@@H](CO)N(C(=O)C1CCCCC1)CC31CCN(Cc2nccs2)CC1	-87.4*	-4.5
N#C[C@@H]1[C@@H](c2ccccc2)[C@@H](CO)N1C(=O)c1cccnc1	43.0	-18.1
C[C@H]1CN([C@@H](C)CO)C(=O)c2cc(C#CC3CCCCC3)cnc2O[C@@H]1CN(C)S(=O)(=O)c1ccc(F)cc1	-40.8	1.3
CC(C)C#Cc1ccc2c(c1)O[C@@H](CN(C)C(=O)C1CCCCC1)[C@H](C)CN([C@@H](C)CO)S2(=O)=O	-82.2*	12.1
CO[C@@H]1CN(C)C(=O)c2cc(NS(=O)(=O)CC(F)(F)F)ccc2OC[C@@H](C)N(Cc2nccs2)C[C@@H]1C	0.0	x
C[C@H](CO)N1C[C@H](C)[C@@H](CN(C)CC2CCCCC2)OCCCC[C@H](C)Oc2ccc(N(C)C)cc2C1=O	-9.8	4.7
O=C(c1ccccc1F)N1CC(=O)N2[C@@H](CO)[C@H](c3ccc(-c4ccc(F)cc4)cc3)[C@@H]2C1	-1.4	1.8
C[C@H](CO)N1C[C@H](C)[C@H](CN(C)Cc2ccc(-c3ccccc3)cc2)OCc2ccccc2-c2ccccc2C1=O	-86.9*	7.8
C[C@@H]1CN([C@@H](C)CO)C(=O)c2cc(NC(=O)Cc3cn(C)c4ccccc34)ccc2O[C@H]1CN(C)Cc1ccc(C(=O)Nc2ccccc2N)cc1	-85.5*	x
Cc1ccc(S(=O)(=O)N(C)C[C@@H]2OCCCC[C@@H](C)Oc3ccc(NC(=O)Nc4ccccc4)cc3C(=O)N([C@H](C)CO)C[C@@H]2C)cc1	-85.9*	10.3
O=S(=O)(NC[C@@H]1CC[C@@H]2[C@@H](CN2CC(c2ccccc2)c2ccccc2)O1)c1ccccc1F	-5.3	x
SMILES	Pf Dd2 inh	C diff growth
CCCNC(=O)N1[C@H](C#N)[C@H](c2ccc(-c3ccccc3F)cc2)[C@H]1CO	-87.5*	11.8
COc1ccc(NC(=O)Nc2ccc3c(c2)CC(=O)N([C@@H](C)CO)C[C@H](C)[C@@H](CN(C)C(=O)Nc2ccc(F)cc2)O3)cc1	-85.5*	-4.4
O=C(C[C@H]1C[C@@H]2c3cc(NC(=O)Nc4ccc(C(F)(F)F)cc4)ccc3O[C@@H]2[C@H](CO)O1)NCc1ccccn1	-20.1	3.9
COc1ccc(S(=O)(=O)Nc2ccc3c(c2)C(=O)N([C@H](C)CO)C[C@H](C)[C@H](CN(C)S(=O)(=O)c2ccc(Cl)cc2)OCCCC[C@@H](C)O3)cc1	-37.7	13.8
COc1cccc(-c2ccc(C3[C@H]4CNC[C@@H]3N4C(=O)Nc3ccc(C(F)(F)F)cc3)cc2)c1 (stereo partly drawn)	8.8	-94.1*!
COCC(=O)N1CCC2(CC1)CN(Cc1cccc(Cl)c1)[C@H](CO)c1[nH]c3cc(OC)ccc3c12	-71.1	1.2
CCCC#Cc1ccc2c(c1)O[C@H](CN(C)Cc1ccncc1)[C@@H](C)CN([C@H](C)CO)S2(=O)=O	-59.8	4.9
Cc1ccccc1-c1ccc(C2[C@H]3CNC[C@@H]2N3Cc2ccc3c(c2)OCO3)cc1 (stereo partly drawn)	4.1	-0.2
COc1ccc(S(=O)(=O)Nc2ccc3c(c2)CC(=O)N([C@H](C)CO)C[C@@H](C)[C@@H](CN(C)Cc2ccc(C(=O)Nc4ccccc4N)cc2)O3)cc1	-84.5*	0.4
CC(C)CC#Cc1ccc2c(c1)O[C@H](CN(C)C(=O)c1ccccc1F)[C@@H](C)CN([C@@H](C)CO)S2(=O)=O	-70.2	8.3
C[C@@H]1CN([C@@H](C)CO)C(=O)c2c(c3ccccc3n2C)-c2ccccc2CO[C@@H]1CN(C)C(=O)CCN(C)C	-79.0	-5.3
C[C@H](CO)N1C[C@H](C)[C@@H](CN(C)C(=O)c2ccncc2)Oc2ncc(-c3ccc(F)cc3)cc2C1=O	-12.5	x
C[C@@H]1CCCCO[C@@H](CN(C)S(C)(=O)=O)[C@H](C)CN([C@@H](C)CO)C(=O)c2cc(NC(=O)C3CCCCC3)ccc2O1	-9.0	-3.2
C[C@@H]1CN([C@@H](C)CO)C(=O)c2cc(C#Cc3cccnc3)cnc2O[C@H]1CN(C)C(=O)CN(C)C	-11.2	-0.2
C[C@@H]1CCCCO[C@H](CN(C)Cc2ccc(C(F)(F)F)cc2)[C@@H](C)CN([C@H](C)CO)C(=O)c2cc(NC(=O)CCC(F)(F)F)ccc2O1	-38.3	-0.5
Cc1noc(C)c1NC(=O)Nc1ccc2c(c1)CC(=O)N([C@H](C)CO)C[C@H](C)[C@@H](CN(C)S(=O)(=O)c1cn(C)cn1)O2	11.7	-4.4
CC(C)NC(=O)N(C)C[C@@H]1OCCCC[C@H](C)Oc2ccc(NS(=O)(=O)c3cn(C)cn3)cc2C(=O)N([C@H](C)CO)C[C@@H]1C	19.5	1.9
C/C=C/c1ccc(C2[C@@H]3CN(Cc4ccc5c(c4)OCO5)C[C@H]2N3)cc1 (stereo partly drawn)	-94.1*!	2.0
C[C@H]1CCCCO[C@H](CN(C)C(=O)NC2CCCCC2)[C@@H](C)CN([C@@H](C)CO)C(=O)c2cc(NC(=O)c3ccccc3)ccc2O1	-40.9	-16.4
